# Results: PubChem BioAssay (NCI)
# About 83,000 compounds went through this panel and 20% of them were active in at least one assay; those are over-represented in the sample as a whole.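 Method: cells in 96-well plates; compound added at one concentration; 48 h incubation; percent growth measured; values under 10 scored active.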 Values without a mark were called inactive. The source made the active and inactive calls.
# Experiments:
# Assay in all cases: NCI-60 one-dose screen, 48 h (100 = growth as untreated, 0 = no growth, -100 = all killed)
# SK-MEL-2 melanoma = conditions: 10 µM unless noted
# SN12C renal = system: SN12C renal
# UO-31 renal = system: UO-31 renal
# TK-10 renal = system: TK-10 renal
# ACHN renal = system: ACHN renal
# CAKI-1 renal = system: CAKI-1 renal
# A498 renal = system: A498 renal
# CCRF-CEM leukemia = system: CCRF-CEM leukemia
# MOLT-4 leukemia = conditions: 10 µM unless noted
# EKVX NSCLC = system: EKVX NSCLC
structure (smiles),measurement,setting,value
COc1ccc(N=Nc2c(N)nn3c(-c4ccc5c(c4)C=S=C5)ccnc23)cc1,growth,SK-MEL-2 melanoma,93.4%
same,growth,SN12C renal; 10 µM unless noted,39%
same,growth,UO-31 renal; 10 µM unless noted,16.4%
same,growth,TK-10 renal; 10 µM unless noted,82.4%
same,growth,ACHN renal; 10 µM unless noted,31.6%
same,growth,CAKI-1 renal; 10 µM unless noted,34%
same,growth,A498 renal; 10 µM unless noted,144%
same,growth,CCRF-CEM leukemia; 10 µM unless noted,10.1%
same,growth,MOLT-4 leukemia,32.9%
NS(=O)(=O)c1ccc(Nc2nc(SCC(=O)c3ccc(F)cc3)nc3ccccc23)cc1,growth,SK-MEL-2 melanoma,48.3%
same,growth,SN12C renal; 10 µM unless noted,53.8%
same,growth,UO-31 renal; 10 µM unless noted,29.1%
same,growth,TK-10 renal; 10 µM unless noted,80.9%
same,growth,ACHN renal; 10 µM unless noted,49.7%
same,growth,CAKI-1 renal; 10 µM unless noted,47.3%
same,growth,A498 renal; 10 µM unless noted,94.6%
same,growth,CCRF-CEM leukemia; 10 µM unless noted,26.9%
same,growth,MOLT-4 leukemia,16.8%
CC(C)C[C@H](NC(=O)CNC(=O)C[C@H]1O[C@@H]2OC3(C)CC[C@H]4[C@H](C)CC[C@@H]([C@H]1C)[C@@]24O3)B(O)O,growth,SK-MEL-2 melanoma,-61.9% (active)
same,growth,SN12C renal; 10 µM unless noted,-39.2% (active)
same,growth,UO-31 renal; 10 µM unless noted,10.5%
same,growth,TK-10 renal; 10 µM unless noted,12.1%
same,growth,ACHN renal; 10 µM unless noted,6.33% (active)
same,growth,CAKI-1 renal; 10 µM unless noted,15.8%
same,growth,A498 renal; 10 µM unless noted,21.1%
same,growth,CCRF-CEM leukemia; 10 µM unless noted,-12.4% (active)
same,growth,MOLT-4 leukemia,7.31% (active)
CC[C@@]12CC(C(=O)OC)=C3Nc4cc5c(cc4[C@@]34CCN(C[C@H]3O[C@H]31)[C@@H]24)[C@@H]1[C@H](O5)[C@@H](O)[C@@]2(CC)CC(C(=O)OC)=C3Nc4cc(O)ccc4[C@@]34CCN1[C@@H]24,growth,SK-MEL-2 melanoma,-70.4% (active)
same,growth,SN12C renal; 10 µM unless noted,-16.8% (active)
same,growth,UO-31 renal; 10 µM unless noted,-66.2% (active)
same,growth,TK-10 renal; 10 µM unless noted,-41.1% (active)
same,growth,ACHN renal; 10 µM unless noted,-26.4% (active)
same,growth,CAKI-1 renal; 10 µM unless noted,-55.8% (active)
same,growth,A498 renal; 10 µM unless noted,-77.1% (active)
same,growth,CCRF-CEM leukemia; 10 µM unless noted,2.67% (active)
same,growth,MOLT-4 leukemia,-15.9% (active)
COc1ccc(NC(=O)CSc2nnc(-c3ccc(-c4nc5ccccc5[nH]4)cc3)o2)cc1,growth,SK-MEL-2 melanoma,61.8%
same,growth,SN12C renal; 10 µM unless noted,31%
same,growth,UO-31 renal; 10 µM unless noted,97.7%
same,growth,TK-10 renal; 10 µM unless noted,96.8%
same,growth,ACHN renal; 10 µM unless noted,35.4%
same,growth,CAKI-1 renal; 10 µM unless noted,41.5%
same,growth,A498 renal; 10 µM unless noted,147%
same,growth,CCRF-CEM leukemia; 10 µM unless noted,50.7%
same,growth,MOLT-4 leukemia,35.9%
Cc1ccc2nc(COc3ccc(C(=O)NNC(=O)Nc4ccc(Cl)c(C(F)(F)F)c4)cc3)[nH]c2c1,growth,SK-MEL-2 melanoma,98.4%
same,growth,SN12C renal; 10 µM unless noted,38.7%
same,growth,UO-31 renal; 10 µM unless noted,110%
same,growth,TK-10 renal; 10 µM unless noted,110%
same,growth,ACHN renal; 10 µM unless noted,89.7%
same,growth,CAKI-1 renal; 10 µM unless noted,73.2%
same,growth,A498 renal; 10 µM unless noted,116%
same,growth,CCRF-CEM leukemia; 10 µM unless noted,41.6%
same,growth,MOLT-4 leukemia,75.5%
Cc1ccc2c(c1)/C(=C/C(=O)c1cc3ccccc3oc1=O)C(=O)N2,growth,SK-MEL-2 melanoma,72.6%
same,growth,SN12C renal; 10 µM unless noted,67.8%
same,growth,UO-31 renal; 10 µM unless noted,55.2%
same,growth,TK-10 renal; 10 µM unless noted,80.7%
same,growth,ACHN renal; 10 µM unless noted,-63.2% (active)
same,growth,CAKI-1 renal; 10 µM unless noted,76.9%
same,growth,A498 renal; 10 µM unless noted,128%
same,growth,CCRF-CEM leukemia; 10 µM unless noted,3.14% (active)
same,growth,MOLT-4 leukemia,32.8%
C/C(=N\Nc1ccc(S(N)(=O)=O)cc1)c1cnn(-c2cc(=O)[nH]c3ccc(Br)cc23)c1C,growth,SK-MEL-2 melanoma,20%
same,growth,SN12C renal; 10 µM unless noted,61.2%
same,growth,UO-31 renal; 10 µM unless noted,54.8%
same,growth,TK-10 renal; 10 µM unless noted,146%
same,growth,ACHN renal; 10 µM unless noted,81%
same,growth,CAKI-1 renal; 10 µM unless noted,76.7%
same,growth,A498 renal; 10 µM unless noted,115%
same,growth,CCRF-CEM leukemia; 10 µM unless noted,8.23% (active)
same,growth,MOLT-4 leukemia,18.5%
COc1ccc2[nH]cc(-c3cc(N)n4nc(-c5c[nH]c6ccccc56)cc4n3)c2c1,growth,SK-MEL-2 melanoma,-63.7% (active)
same,growth,SN12C renal; 10 µM unless noted,49.1%
same,growth,UO-31 renal; 10 µM unless noted,-74.9% (active)
same,growth,TK-10 renal; 10 µM unless noted,-1.71% (active)
same,growth,ACHN renal; 10 µM unless noted,8.14% (active)
same,growth,CAKI-1 renal; 10 µM unless noted,-59.5% (active)
same,growth,A498 renal; 10 µM unless noted,-0.442% (active)
same,growth,CCRF-CEM leukemia; 10 µM unless noted,-20% (active)
same,growth,MOLT-4 leukemia,-7.46% (active)
CC/C(=C(\c1ccc(O)cc1)c1ccc(OCCNC)cc1)c1ccccc1,growth,EKVX NSCLC; 1 µM,98.9%
same,growth,EKVX NSCLC; 10 µM,96.4%
same,growth,SN12C renal; 1 µM,101%
same,growth,SN12C renal; 10 µM,73.8%
same,growth,UO-31 renal; 1 µM,90.2%
same,growth,UO-31 renal; 10 µM,62.7%
same,growth,TK-10 renal; 1 µM,91.2%
same,growth,TK-10 renal; 10 µM,94.5%
same,growth,ACHN renal; 1 µM,98.4%
same,growth,ACHN renal; 10 µM,90.4%
same,growth,CAKI-1 renal; 1 µM,98.9%
same,growth,CAKI-1 renal; 10 µM,85.3%
same,growth,A498 renal; 1 µM,104%
same,growth,A498 renal; 10 µM,91.2%
same,growth,CCRF-CEM leukemia; 1 µM,89.9%
same,growth,CCRF-CEM leukemia; 10 µM,92.6%
Cc1ccc(C2CC(c3ccc(NC(=O)Nc4ccccc4)cc3)=NN2c2ccc(S(C)(=O)=O)cc2)cc1 (centres undefined),growth,SK-MEL-2 melanoma,-13.7% (active)
same,growth,SN12C renal; 10 µM unless noted,-94% (active)
same,growth,UO-31 renal; 10 µM unless noted,3.37% (active)
same,growth,TK-10 renal; 10 µM unless noted,21.7%
same,growth,ACHN renal; 10 µM unless noted,-44.4% (active)
same,growth,CAKI-1 renal; 10 µM unless noted,5.74% (active)
same,growth,A498 renal; 10 µM unless noted,-16.3% (active)
same,growth,CCRF-CEM leukemia; 10 µM unless noted,9.5% (active)
same,growth,MOLT-4 leukemia,20.3%
N/C(=N\c1nc2ccccc2s1)NC(=O)Nc1ccccc1F,growth,SK-MEL-2 melanoma,11%
same,growth,SN12C renal; 10 µM unless noted,26.4%
same,growth,UO-31 renal; 10 µM unless noted,34.3%
same,growth,TK-10 renal; 10 µM unless noted,38.4%
same,growth,ACHN renal; 10 µM unless noted,47.8%
same,growth,CAKI-1 renal; 10 µM unless noted,18.6%
same,growth,A498 renal; 10 µM unless noted,78.4%
same,growth,CCRF-CEM leukemia; 10 µM unless noted,5.96% (active)
same,growth,MOLT-4 leukemia,21.1%
COc1ccc(N=Nc2c(N)nn3c(-c4ccc(OC)c(OC)c4)ccnc23)cc1,growth,SK-MEL-2 melanoma,103%
same,growth,SN12C renal; 10 µM unless noted,88.5%
same,growth,UO-31 renal; 10 µM unless noted,108%
same,growth,TK-10 renal; 10 µM unless noted,88.6%
same,growth,ACHN renal; 10 µM unless noted,77.4%
same,growth,CAKI-1 renal; 10 µM unless noted,-60.2% (active)
same,growth,A498 renal; 10 µM unless noted,95.7%
same,growth,CCRF-CEM leukemia; 10 µM unless noted,86.9%
same,growth,MOLT-4 leukemia,100%
